Reference: PubChem BioAssay (NCATS)
Inconclusive results are not listed. Entries that show only a call come without a potency. Values without a mark were called inactive. The source made the active and inactive calls. Calls follow the shape of the dose curve; as a rule, active = well fitted curve in the direction sought with a large enough effect; inconclusive = small, poorly fitted or top-dose-only effect, or another doubt; inactive = no such curve, though single readings can be large; an effect the other way counts as inactive or inconclusive.

Tests used:
[1] = molecular target: Protein phosphatase 1D (Homo sapiens) (UniProt O15297); assay: RapidFire Mass Spectrometry qHTS Assay for Modulators of WT P53-Induced Phosphatase 1 (WIP1) (AID 1347424); conditions: WIP1 dephosphorylation of phosphopeptide, RapidFire MS; series mostly up to 63 µM;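 also: amount of dephosphorylated VEPPL-S-QETFS peptide product formed by WIP1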
Protein phosphatase 1D (Homo sapiens), sequence (O15297 whole entry, looked up): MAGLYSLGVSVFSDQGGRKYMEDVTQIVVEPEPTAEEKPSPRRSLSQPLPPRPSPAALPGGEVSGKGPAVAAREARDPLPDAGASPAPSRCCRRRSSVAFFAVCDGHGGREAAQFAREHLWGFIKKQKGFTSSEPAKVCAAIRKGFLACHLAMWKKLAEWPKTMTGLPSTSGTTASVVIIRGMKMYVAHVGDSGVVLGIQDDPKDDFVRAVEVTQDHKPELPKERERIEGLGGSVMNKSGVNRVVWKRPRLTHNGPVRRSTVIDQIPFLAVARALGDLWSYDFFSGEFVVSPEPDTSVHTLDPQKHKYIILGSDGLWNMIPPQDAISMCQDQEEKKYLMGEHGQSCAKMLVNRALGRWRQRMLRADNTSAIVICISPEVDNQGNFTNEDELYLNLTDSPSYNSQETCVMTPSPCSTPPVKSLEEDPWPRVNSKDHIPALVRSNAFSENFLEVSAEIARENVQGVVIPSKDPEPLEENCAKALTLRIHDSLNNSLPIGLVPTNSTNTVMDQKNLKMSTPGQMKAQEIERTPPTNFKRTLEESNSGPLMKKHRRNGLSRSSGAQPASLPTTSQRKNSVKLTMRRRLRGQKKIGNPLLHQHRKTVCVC
Procedure, shortened: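 RapidFire mass spectrometry measured dephosphorylated peptide after 5 min room-temperature reaction of 2 uM VEPPL-pS-QETFS with 10 nM WIP1 (50 mM Tris-HCl pH 7.5, 30 mM MgCl2, 0.1 mM EGTA, BSA), following 1 hr compound preincubation; 1 uM isotope-labelled product standard.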

[2] = molecular target: Protein phosphatase 1D (Homo sapiens) (UniProt O15297); assay: Rhodamine-PBP qHTS Assay for Modulators of WT P53-Induced Phosphatase 1 (WIP1) (AID 1347425); conditions: recombinant WIP1, Rhodamine-PBP phosphate fluorescence, real-time; series mostly up to 57.5 µM
Procedure, shortened: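 Read-out: Rhodamine-PBP fluorescence (ex 525/em 598 nm) for released Pi, read each minute for 11 min after adding 10 uM VEPPL-pS-QETFS; signal taken as f1 minus pre-substrate f0. Enzyme 5 nM WIP1 with 1 hr room-temperature compound preincubation.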

[3] = Primary qHTS for inhibitors of La Crosse Virus (LACV) - induced cell death in SH-SY5Y cells (AID 1508616); conditions: SH-SY5Y LACV cytopathicity rescue, ATP luminescence, 6 d; series mostly up to 4.29 µM;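 also: top concentration of the series differs between compounds; higher means more rescue of cells from virus-induced death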
Procedure, shortened: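 Screening measures cell viability in LACV-infected SH-SY5Y cultures. Compound was added before virus (0.01 MOI), and ATP was detected by luminescence 6 days later.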

[4] = molecular target: Calcium and integrin-binding protein 1 (Homo sapiens) (UniProt Q99828); assay: Primary qHTS for Identification of Calcium Integrin Binding Protein 1 (CIB1) Competitor (AID 1508620); conditions: CIB1-GST / FITC-alphaIIb peptide fluorescence polarization; series mostly up to 114 µM;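 also: GST tagged CIB1 binding a fluorescein labelled alphaIIb integrin peptide tracer; top concentration of the series differs between compounds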
Calcium and integrin-binding protein 1 (Homo sapiens), sequence (Q99828 whole entry, looked up): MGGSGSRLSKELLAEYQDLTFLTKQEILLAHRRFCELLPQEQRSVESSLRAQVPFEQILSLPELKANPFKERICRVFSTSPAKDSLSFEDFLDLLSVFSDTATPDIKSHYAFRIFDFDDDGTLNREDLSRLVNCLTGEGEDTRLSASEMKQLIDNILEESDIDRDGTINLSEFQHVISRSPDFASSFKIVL
Procedure, shortened: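 CIB1-GST (1 uM final) and compound incubated 15 min at room temperature before adding FITC-alphaIIb peptide tracer (100 nM final). Competition for binding read by fluorescence polarization (ex 480, em 540) after another 15 min at room temperature.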

[5] = Primary qHTS for small molecule stabilizers of the endoplasmic reticulum resident proteome: Secreted ER Calcium Modulated Protein (SERCaMP) assay (AID 1508630); conditions: SH-SY5Y GLuc-SERCaMP (Gaussia luciferase released on ER calcium loss) secretion, thapsigargin, luminescence; series mostly up to 38.4 µM
Procedure, shortened: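 The SH-SY5Y reporter protocol was run at 3 concentrations up to 38.3 uM (primary) or 11 concentrations (follow-up): 16 h compound, 100 nM thapsigargin for 4 h, then extracellular luciferase luminescence.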

[6] = Counterscreen qHTS for small molecule stabilizers of the endoplasmic reticulum resident proteome: GLuc-NoTag assay (AID 1508627); conditions: Gaussia luciferase NoTag secretion counterscreen, luminescence, thapsigargin 100 nM for final 4 h; series mostly up to 76.4 µM;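 also: SH-SY5Y cells given compound then 100 nM thapsigargin to empty ER calcium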
Procedure, shortened: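 Counterscreen line: SH-SY5Y-GLuc-NoTag cells, treated with compound 19 hr before a 4 hr, 100 nM thapsigargin calcium depletion. Secreted Gaussia luciferase in the medium was measured by luminescence after coelenterazine was added (0.07x final), with cells unlysed.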

[7] = Confirmatory qHTS for small molecule stabilizers of the endoplasmic reticulum resident proteome: Secreted ER Calcium Modulated Protein (SERCaMP) assay (AID 1508628); conditions: SERCaMP secreted luciferase ER calcium/proteostasis reporter; series mostly up to 76.3 µM; also: nearly all actives have a fitted effect of over 40% in size; also: potency is read from the fitted curve at half-maximal effect
Procedure, shortened: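 GLuc-SERCaMP-expressing SH-SY5Y cells, pretreated 16 h with compound, are challenged with thapsigargin to empty ER calcium stores; after 4 h, coelenterazine is added directly to the medium and luminescence is imaged.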

[8] = Cell Viability qHTS for small molecule stabilizers of the endoplasmic reticulum resident proteome (AID 1508629); conditions: cell viability counter-screen, 100 nM thapsigargin for final 4 h;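 also: human SH-SY5Y neuroblastoma cells carrying the GLuc-SERCaMP reporter; compound exposure about 46 h in total before the viability read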

Structure (SMILES) | outcome [1] | outcome [2] | outcome [3] | outcome [4] | outcome [5] | outcome [6] | Potency [7] | max response [8] [%]
Cc1ccc(S(=O)(=O)NC(=O)NC2CCCCC2)cc1 | inactive | inactive | inactive | inactive | inactive | – | – | –
NC(=O)c1ccc([N+](=O)[O-])cc1Cl | inactive | inactive | inactive | inactive | inactive | – | – | –
CCN(CC)CC1CCCCN1CC(=O)N1c2ccccc2C(=O)Nc2cccnc21 (stereo unspecified) | inactive | inactive | inactive | inactive | inactive | – | – | –
CCCOC(=O)c1ccc(N)cc1 | inactive | inactive | inactive | inactive | inactive | – | – | –
O=C(O)c1ccccc1C(=O)Nc1ccc(S(=O)(=O)Nc2nccs2)cc1 | inactive | inactive | inactive | inactive | inactive | – | – | –
CCCCCCCC(=O)OCC(O)CO (stereo unspecified) | inactive | inactive | inactive | inactive | inactive | – | – | –
COc1cc(O)cc(O)c1 | inactive | inactive | inactive | inactive | inactive | – | – | –
Cc1c(C)c2c(c(C)c1OC(=O)c1cccnc1)CC[C@@](C)(CCC[C@H](C)CCC[C@H](C)CCCC(C)C)O2 | inactive | inactive | inactive | inactive | inactive | – | – | –
C=CCSCC1Nc2cc(Cl)c(S(N)(=O)=O)cc2S(=O)(=O)N1 (stereo unspecified) | inactive | inactive | inactive | inactive | inactive | – | – | –
CCN1CC(CCN2CCOCC2)C(c2ccccc2)(c2ccccc2)C1=O (stereo unspecified) | inactive | inactive | inactive | inactive | inactive | – | – | –
CNc1c2c(nn1C)CCCC2 | inactive | inactive | inactive | inactive | inactive | – | – | –
O[C@@H]1CO[C@H]2[C@@H]1OC[C@@H]2O | inactive | inactive | inactive | inactive | inactive | – | – | –
Cc1cc(C)c(NC(=O)CN(CC(=O)O)CC(=O)O)c(C)c1Br | inactive | inactive | inactive | inactive | inactive | – | – | –
FC(F)(F)C(Cl)Br (stereo unspecified) | inactive | inactive | inactive | inactive | inactive | – | – | –
O=C(O)c1ccc[n+]([O-])c1 | inactive | inactive | inactive | inactive | inactive | – | – | –
Nc1ccc(C(=O)Oc2ccccc2)c(O)c1 | inactive | inactive | inactive | inactive | inactive | – | – | –
CC(=O)[C@@]1(O)CC[C@H]2[C@@H]3C[C@H](C)C4=CC(=O)C=C[C@]4(C)[C@@]3(F)[C@@H](O)C[C@@]21C | inactive | inactive | inactive | inactive | inactive | – | – | –

Structure (SMILES) | outcome [1] | outcome [2] | outcome [3] | outcome [4] | outcome [5] | outcome [6] | Potency [7] | max response [8] [%]
CCCC(O)C(CC)CO (stereo unspecified) | inactive | inactive | inactive | inactive | – | inactive | inactive | 29.3
Cc1cccc(C)c1NC(=O)CC12CCCN1CCC2 | inactive | inactive | inactive | inactive | inactive | – | – | –
CCOc1ccccc1O[C@H](c1ccccc1)[C@H]1CNCCO1 | inactive | inactive | inactive | inactive | – | – | 22.4 µM (active) | 9.87
CC(C)=CCC/C(C)=C/CO | inactive | inactive | inactive | inactive | inactive | – | – | –
Cc1c(N(C)C)c(=O)n(-c2ccccc2)n1C | inactive | inactive | inactive | inactive | inactive | – | – | –
Nc1c2c(nc3c1CCC3)CCCC2 | inactive | inactive | inactive | inactive | inactive | – | – | –
NC(N)=NS(=O)(=O)c1ccc(N)cc1 | inactive | inactive | inactive | inactive | inactive | – | – | –
Cc1cc(O)cc(C)c1Cl | inactive | inactive | inactive | inactive | inactive | – | – | –
Cc1ccc2c(c1)c1c3n2CCNC3CCC1 (stereo unspecified) | inactive | inactive | inactive | inactive | inactive | inactive | inactive | –
O=C(CN1CCNCC1)NC1CCCCC1 | inactive | inactive | inactive | inactive | inactive | – | – | –
O=C1c2ccccc2S(=O)(=O)N1CCCCN1CCN(c2ncccn2)CC1 | inactive | inactive | inactive | inactive | inactive | – | – | –
CCOC(=O)c1cccnc1 | inactive | inactive | inactive | inactive | inactive | – | – | –
O=c1[nH]cnc2nc[nH]c12 | inactive | inactive | inactive | inactive | inactive | – | – | –
Cc1cc(OI)c(C(C)C)cc1-c1cc(C(C)C)c(OI)cc1C | inactive | inactive | inactive | inactive | inactive | – | – | –
Cc1cc(C)nc(NS(=O)(=O)c2ccc(N)cc2)n1 | inactive | inactive | inactive | inactive | inactive | – | – | –
CC(=O)OCC(COC(C)=O)OC(C)=O | inactive | inactive | inactive | inactive | inactive | – | – | –
Cn1cc(C(=O)[C@@H]2CCc3nc[nH]c3C2)c2ccccc21 | inactive | inactive | inactive | inactive | – | inactive | – | 11.5
